In PubChem BioAssay one finds composite z-score and z-score data, which are given here for eight molecules.

Assay [1] relates to Plasmodium falciparum Sir2 (PF13_0152, Sir2A). Description: Plasmodium falciparum Sir2A binding compounds – biochemical, small-molecule microarray, 635 nm fluorescence, primary screen (AID 1098).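 Further: score merges spot fluorescence intensity with its signal-to-noise ratio.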 The settings on record: fluorescence 635 nm, higher = more signal.
The nature of assay [2]: probe aDKK1 binding to arrayed compounds – biochemical, biotinylated probe, 635/667 nm fluorescence, primary screen (AID 1099).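 Further: score merges 667nm spot fluorescence with signal to noise across triplicate slides.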 The settings on record: small-molecule microarray, higher = more signal.
Assay [3] can be described thus: probe aCHRDL2 binding to arrayed compounds – biochemical, biotinylated probe, 635/667 nm fluorescence, primary screen (AID 1100). The settings on record: small-molecule microarray, higher = more signal.
The nature of assay [4]: change in splice reporter luminescence, either direction, cell-based, HEK293, spliceosome inhibition project, primary screen (AID 1101).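 Further: HEK293 cells carrying a splicing-competent luciferase reporter gene; test concentration not given here.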 The settings on record: HEK293 splicing luciferase reporter, 24 h, higher = more signal, called active from +8 up or from −8 down. For orientation: In a reporter assay the amount or activity of a reporter protein is the signal.
For assay [5], the target named is Fibroblast growth factor 10 (Homo sapiens) (UniProt O15520). Description: compounds binding fibroblast growth factor 10 – biochemical, small-molecule microarray, 635 nm fluorescence, primary screen (AID 1102). The settings on record: FGF10 binding, fluorescence 635 nm, higher = more signal.
The subject of assay [6] is glycogen synthase kinase-3 (GSK3A per assay name; protocol says GSK3B). Nature of the assay: compounds binding glycogen synthase kinase-3 – biochemical, small-molecule microarray, 635 nm fluorescence, GSK3A, primary screen (AID 1103). Further: the record names both GSK3A and GSK3B. The settings on record: fluorescence 635 nm, higher = more signal.
Assay [7] addresses Epidermal growth factor receptor (Homo sapiens) (UniProt P00533). Nature of the assay: compounds binding epidermal growth factor receptor – biochemical, small-molecule microarray, 635 nm fluorescence, primary screen (AID 1104).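 Further: score merges 667 nm emission intensity with spot signal to noise over triplicate slides.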 The settings on record: EGFR binding, higher = more signal.
The target in assay [8] is Follistatin-related protein 3 (Homo sapiens) (UniProt O95633). Description: compounds binding follistatin-related protein 3 – biochemical, small-molecule microarray, 635 nm fluorescence, primary screen (AID 1105).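 Further: score merges emission near 667 nm and signal to noise per printed spot across three slides.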 The settings on record: FSTL3 binding, higher = more signal.
Assay [9] concerns the target Dickkopf-related protein 1 (Homo sapiens) (UniProt O94907). Nature of the assay: small molecules binding DKK1 protein – biochemical, small-molecule microarray, 635 nm fluorescence scan, primary screen (AID 1106).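 Further: score merges emission near 667 nm with signal to noise over three replicate slides.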 The settings on record: higher = more signal.
In assay [10] the test system is Inhibin beta A chain (activin A). Nature of the assay: small molecules binding activin A – biochemical, small-molecule microarray, 635 nm fluorescence scan, primary screen (AID 1107).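 Further: mouse activin A protein probed at 4.33 µg/mL on printed slides; score merges bound-protein fluorescence near 667 nm with spot signal-to-noise.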 The settings on record: INHBA, higher = more signal.
For assay [11], the system named is Human papillomavirus type 1a protein E7 (residues 44-93). Nature of the assay: small molecules binding HPV E7 44-93 – biochemical, small-molecule microarray, residues 44-93, 635 nm fluorescence, primary screen (AID 1108).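 Further: E7 fragment applied at 1 µg/mL in TBST for 1 h at 4 C; score combines spot fluorescence with its signal to noise ratio.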 The settings on record: fluorescence 635 nm, higher = more signal.
Assay [12] is described as follows: hepatitis C replication reporter changes, two-sided – Huh7 cells, luciferase reporter, HCV replication inhibitor project, primary screen (AID 1109).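 Further: huh7 hepatoma cells harbouring a luciferase neomycin HCV replicon reporter; luciferase luminescence as measure of HCV replicon replication; test concentration not given here.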 The settings on record: Huh7 HCV replicon luciferase reporter, 48 h; higher = more signal.
Assay [13] has as its target Left-right determination factor 2 (Homo sapiens) (UniProt O00292). Nature of the assay: small molecules binding LEFTY2 protein – biochemical, small-molecule microarray, 635 nm fluorescence scan, primary screen (AID 1110). The settings on record: higher = more signal.
For assay [14], the target named is Calmodulin-1 (Homo sapiens) (UniProt P0DP23). Description: small molecules binding calmodulin-1 with EGTA – biochemical, small-molecule microarray, Cy5-labelled CALM1, profiling panel (AID 1111).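 Further: labelled calmodulin applied in Tris saline Tween buffer holding calcium plus EGTA and DTT.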 The settings on record: Cy5-CALM1 binding fluorescence, higher = more signal.
Assay [15] has the same target. Nature of the assay: small molecules binding Ca-loaded calmodulin-1 – biochemical, small-molecule microarray, Cy5-labelled CALM1, plus calcium, artefact control for SMM control-protein annotation, profiling panel (AID 1112).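 Further: score merges spot fluorescence with signal to noise from triplicate slides.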 The settings on record: Cy5-CALM1 binding fluorescence, higher = more signal.
A short description of assay [16]: probe aWnt5a binding to arrayed compounds – biochemical, biotinylated probe, 635/667 nm fluorescence, primary screen (AID 1113).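 Further: score merges 667 nm fluorescence intensity with signal-to-noise per printed feature.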 The settings on record: small-molecule microarray, higher = more signal.
Assay [17] is described as follows: probe aShh binding to arrayed compounds – biochemical, biotinylated probe, 635/667 nm fluorescence, primary screen (AID 1114).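 Further: probe is biotin-labelled aShh protein from a stem cell growth factor screen; measures binding of labelled protein to compounds printed on the slide; score merges feature fluorescence at 667 nm with signal-to-noise.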 The settings on record: small-molecule microarray, higher = more signal.
The nature of assay [18]: probe aNog binding to arrayed compounds – biochemical, biotinylated probe, 635/667 nm fluorescence, primary screen (AID 1115).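 Further: probe is biotinylated aNog protein used at 0.15 µg/mL for 1 h at 4 C; z-score combines 667 nm fluorescence of each spot with its signal to noise.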 The settings on record: small-molecule microarray, higher = more signal.
For assay [19], the target named is Torsin-1A-interacting protein 1 (Homo sapiens) (UniProt Q5JTV8). Nature of the assay: compound microarray binding of lysate hLAP1 – cell lysate, small-molecule microarray, COS7 lysate, 635/667 nm fluorescence, primary screen (AID 1116). The settings on record: 635 nm fluorescence, higher = more signal.
In assay [20] the target is Alpha-bungarotoxin (Bungarus multicinctus) (UniProt P60615). Description: compounds binding labelled alpha-BTX control protein – biochemical, small-molecule microarray, Alexa647 label, 635/667 nm fluorescence, artefact control for SMM control protein annotation, profiling panel (AID 1117). The settings on record: alpha-BTX-A647 binding fluorescence, higher = more signal.

Each structure is given as a SMILES string. Active and inactive are the calls of the source.

Epidermal growth factor receptor (Homo sapiens), sequence (P00533 whole entry, looked up): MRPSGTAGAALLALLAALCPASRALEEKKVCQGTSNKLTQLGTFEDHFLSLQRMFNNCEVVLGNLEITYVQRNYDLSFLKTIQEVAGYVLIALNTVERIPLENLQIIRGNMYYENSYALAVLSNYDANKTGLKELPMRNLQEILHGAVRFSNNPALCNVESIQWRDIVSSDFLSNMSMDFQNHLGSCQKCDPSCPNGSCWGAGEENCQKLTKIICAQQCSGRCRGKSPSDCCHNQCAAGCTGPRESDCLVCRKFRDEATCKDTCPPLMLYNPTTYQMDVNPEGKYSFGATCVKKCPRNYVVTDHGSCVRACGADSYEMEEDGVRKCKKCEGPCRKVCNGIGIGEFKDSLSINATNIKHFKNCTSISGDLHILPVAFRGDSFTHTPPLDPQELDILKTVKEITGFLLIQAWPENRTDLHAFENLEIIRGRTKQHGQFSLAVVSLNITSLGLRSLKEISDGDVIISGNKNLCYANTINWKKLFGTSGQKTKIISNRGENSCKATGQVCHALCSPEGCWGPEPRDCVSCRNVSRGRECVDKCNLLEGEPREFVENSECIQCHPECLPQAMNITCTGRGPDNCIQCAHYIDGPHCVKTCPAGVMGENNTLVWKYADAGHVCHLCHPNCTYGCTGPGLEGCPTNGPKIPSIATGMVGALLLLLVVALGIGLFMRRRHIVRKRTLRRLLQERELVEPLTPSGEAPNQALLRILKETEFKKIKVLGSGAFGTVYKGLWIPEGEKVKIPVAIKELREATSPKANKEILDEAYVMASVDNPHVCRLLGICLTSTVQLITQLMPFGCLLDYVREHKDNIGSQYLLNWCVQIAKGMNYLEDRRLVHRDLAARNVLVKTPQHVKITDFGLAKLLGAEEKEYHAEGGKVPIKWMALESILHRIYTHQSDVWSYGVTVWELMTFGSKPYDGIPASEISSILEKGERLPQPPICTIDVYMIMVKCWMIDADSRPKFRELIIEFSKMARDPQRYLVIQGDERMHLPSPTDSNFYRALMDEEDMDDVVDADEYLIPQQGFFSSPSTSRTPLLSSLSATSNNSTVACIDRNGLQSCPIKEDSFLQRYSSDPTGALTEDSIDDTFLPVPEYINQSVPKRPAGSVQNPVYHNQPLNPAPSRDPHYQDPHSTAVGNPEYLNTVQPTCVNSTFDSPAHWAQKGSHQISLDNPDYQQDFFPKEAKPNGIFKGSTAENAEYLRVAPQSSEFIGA
Fibroblast growth factor 10 (Homo sapiens), sequence (O15520 whole entry, looked up): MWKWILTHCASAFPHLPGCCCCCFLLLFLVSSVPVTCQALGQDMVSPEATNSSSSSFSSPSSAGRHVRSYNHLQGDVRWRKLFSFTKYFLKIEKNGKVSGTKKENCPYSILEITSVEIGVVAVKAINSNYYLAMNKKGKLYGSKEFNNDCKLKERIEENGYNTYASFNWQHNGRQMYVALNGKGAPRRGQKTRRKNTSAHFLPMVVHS
Left-right determination factor 2 (Homo sapiens), sequence (O00292 whole entry, looked up): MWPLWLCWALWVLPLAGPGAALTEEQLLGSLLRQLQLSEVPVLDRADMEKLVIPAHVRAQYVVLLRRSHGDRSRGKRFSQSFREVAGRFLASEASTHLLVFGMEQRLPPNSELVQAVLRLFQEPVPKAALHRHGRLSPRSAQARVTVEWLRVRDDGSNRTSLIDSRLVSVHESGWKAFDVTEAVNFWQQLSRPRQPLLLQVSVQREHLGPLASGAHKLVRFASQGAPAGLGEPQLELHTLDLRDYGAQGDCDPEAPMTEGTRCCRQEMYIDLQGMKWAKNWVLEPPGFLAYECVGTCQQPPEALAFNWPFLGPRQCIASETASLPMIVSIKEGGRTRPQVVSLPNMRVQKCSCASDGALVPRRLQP
Dickkopf-related protein 1 (Homo sapiens), sequence (O94907 whole entry, looked up): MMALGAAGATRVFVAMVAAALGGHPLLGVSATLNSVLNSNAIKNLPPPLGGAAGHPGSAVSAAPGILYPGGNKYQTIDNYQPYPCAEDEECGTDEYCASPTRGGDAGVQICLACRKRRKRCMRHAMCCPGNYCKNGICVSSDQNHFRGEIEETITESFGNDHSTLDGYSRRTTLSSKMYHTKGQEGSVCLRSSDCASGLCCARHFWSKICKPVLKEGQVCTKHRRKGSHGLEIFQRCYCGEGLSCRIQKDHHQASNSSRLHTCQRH
Alpha-bungarotoxin (Bungarus multicinctus), sequence (P60615 whole entry, looked up): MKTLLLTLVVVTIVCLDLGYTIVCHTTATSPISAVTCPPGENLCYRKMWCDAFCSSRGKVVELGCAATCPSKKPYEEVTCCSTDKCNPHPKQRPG
Torsin-1A-interacting protein 1 (Homo sapiens), sequence (Q5JTV8 whole entry, looked up): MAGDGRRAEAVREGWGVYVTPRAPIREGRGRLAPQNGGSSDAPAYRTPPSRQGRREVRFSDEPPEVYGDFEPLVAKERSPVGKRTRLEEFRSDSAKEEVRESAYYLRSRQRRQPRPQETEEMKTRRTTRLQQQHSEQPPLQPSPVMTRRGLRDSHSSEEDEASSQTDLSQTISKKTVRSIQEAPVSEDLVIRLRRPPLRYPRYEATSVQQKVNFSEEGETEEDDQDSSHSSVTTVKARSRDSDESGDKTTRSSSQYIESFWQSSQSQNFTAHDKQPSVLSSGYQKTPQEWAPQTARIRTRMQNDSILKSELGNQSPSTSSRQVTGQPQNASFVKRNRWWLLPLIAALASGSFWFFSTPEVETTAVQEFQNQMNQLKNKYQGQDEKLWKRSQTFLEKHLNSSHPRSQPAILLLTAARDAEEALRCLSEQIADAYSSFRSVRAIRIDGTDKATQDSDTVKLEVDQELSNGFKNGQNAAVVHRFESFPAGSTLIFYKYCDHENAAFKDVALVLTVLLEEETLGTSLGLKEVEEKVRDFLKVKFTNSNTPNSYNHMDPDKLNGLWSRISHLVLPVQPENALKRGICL
Follistatin-related protein 3 (Homo sapiens), sequence (O95633 whole entry, looked up): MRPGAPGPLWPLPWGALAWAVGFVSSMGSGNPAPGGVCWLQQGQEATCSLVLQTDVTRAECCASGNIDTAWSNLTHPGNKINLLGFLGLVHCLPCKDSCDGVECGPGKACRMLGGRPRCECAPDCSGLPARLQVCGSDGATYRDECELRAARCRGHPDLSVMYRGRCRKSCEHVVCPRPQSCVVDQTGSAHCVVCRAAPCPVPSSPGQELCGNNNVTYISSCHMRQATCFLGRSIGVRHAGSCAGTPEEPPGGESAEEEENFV

As for `Cc1nc2cc(Br)ccc2c(=O)o1`, the composite z-score in assay [1] is -0.319; in assay [2], -0.0717; in [3], -0.267; in assay [5], 0.543; in assay [6], 0.778; in assay [7], 0.427. Moreover, the composite z-score was 0.846 in [8]; 0.436 in assay [9]; 0.435 in assay [10]; 0.686 in assay [11]; 0.4 in [13]; 0.66 in assay [14]. Also, the composite z-score in assay [15] is 0.202; in assay [16] it was -0.198; in assay [17], -0.481; in [18], -0.483; in [19], 0.197; in assay [20], 0.206. Besides, the z-score in [4] was 0.502 (inactive); in assay [12], -0.569.
As for `CCS[C@H]1[C@@H](C(=O)O)[C@H](c2ccc(C)cc2)N(S(=O)(=O)c2ccc(C)cc2)[C@@H]1CC`, the composite z-score in assay [1] turned out to be 0.673; in assay [2] it was 0.686; in [3] it was 0.907; in assay [5], 1.14; in assay [6], 0.793; in [7], 0.0771. In addition, the composite z-score in assay [8] was 1.1; in assay [9], -0.0423; in assay [10] it was 0.626; in assay [11], 1.39; in assay [13], 0.0041; in assay [14], 0.83. The composite z-score in assay [15] is 0.0072; in assay [16], -0.1; in assay [17] it was -0.0035; in [18], 1.11; in assay [19], 0.827; in [20], 0.834. Further, the z-score was 0.269 (inactive) in assay [4] and 0.841 in [12].
On to `COCCOC(=O)N1C(=O)[C@@]2(c3cc(C#CC4(O)CCCCCC4)ccc31)[C@H](c1ccc(OCCO)cc1)N1[C@H](c3ccccc3)[C@H](c3ccccc3)OC(=O)[C@H]1[C@@H]2C(=O)N1CCN(c2ncccn2)CC1`, for which the composite z-score in assay [1] is 1; in assay [2], -0.165; in [3], 0.107; in assay [5], 1.11; in assay [6], 1.28; in assay [7] it was 0.334. Also, the composite z-score in assay [8] is 1.06; in [9], 0.48; in assay [10], 0.0414; in [11], 1.43; in assay [13] it was 0.419; in assay [14] it was 0.795. Further, the composite z-score in [15] was 0.124; in assay [16], 0.0044; in [17], -0.147; in [18] it was 0.106; in [19], 0.667; in [20] it was 1.19. Moreover, the z-score in assay [4] is -0.201 (inactive); in assay [12] it was -1.77.
For `Cc1ccc(S[C@]2(C(=O)NCCCN(C)C)CC(=O)N(Cc3cc(C(F)(F)F)cc(C(F)(F)F)c3)[C@@H]2c2ccc(CO)cc2)cc1`, the composite z-score in [1] was -1; in [2] it was -0.214; in assay [3] it was 0.495; in assay [5], -1.11; in assay [6] it was -0.655; in [7] it was -0.675. Further, the composite z-score in [8] was 0.259; in assay [9] it was -1.62; in [10], 0.798; in assay [11], -0.224; in [13] it was -0.286; in [14], 0.136. Also, the composite z-score was 0.499 in [15]; -0.152 in assay [16]; -0.0769 in assay [17]; -0.29 in assay [18]; 0.523 in assay [19]; 0.182 in [20]. In addition, the z-score in assay [4] is 0.269 (inactive); in assay [12], 0.478.
For `CCOC(=O)C[C@H]1[C@H](OC(=O)c2ccc(C(=O)c3ccccc3)cc2)[C@@H](NC(=O)CC(C)C)c2cc(OCCCO)ccc2N1C(=O)c1ccc2ccccc2n1`, the composite z-score was 0.366 in [1]; -0.0449 in assay [2]; -0.399 in assay [3]; 0.811 in assay [5]; 1.25 in assay [6]; 0.373 in assay [7]. Moreover, the composite z-score is 1.41 in assay [8]; 1.09 in assay [9]; 0.241 in assay [10]; 1.15 in assay [11]; 0.592 in [13]; 0.711 in [14]. Besides, the composite z-score in assay [15] is -0.297; in [16], -0.0704; in [17] it was -0.0793; in [18], -0.318; in [19] it was 0.547; in assay [20], 0.719. The z-score was -0.202 (inactive) in assay [4] and -1.22 in assay [12].
Consider `CC(C)=CCCC(C)=CC(O)C1C=CC2C(=O)N(C)C(=O)C2N1Nc1ccccc1` (stereo not given), for which the composite z-score in assay [1] worked out at 0.854; in [2], 0.473; in assay [3] it was 0.55; in assay [5], 0.914; in assay [6], 1.31; in assay [7] it was 1.52. Further, the composite z-score in assay [8] was found to be 1.47; in assay [9], 0.893; in assay [10], 1.07; in [11] it was 1.45; in assay [13] it was 0.457; in assay [14], 1.99. Besides, the composite z-score in assay [15] was 0.73; in assay [16], 0.0597; in assay [17], -0.0362; in [18] it was 1.3; in assay [19] it was 0.524; in assay [20] it was 2.04. For the same molecule, the values for the z-score in assay [4] and in assay [12] were 3.04 (inactive) and -2.28, respectively.
Turning to `O=C1c2ccccc2[C@](Cc2ccccc2I)(C(=O)NCCN2CCOCC2)[C@H](c2ccc(CO)cc2)N1C1CCCCC1`, the composite z-score in [1] is 0.979; in [2], 1.04; in [3], 0.77; in assay [5], 0.82; in [6], 1.3; in [7], 0.499. The composite z-score in [8] came to 1.24; in assay [9] it was 0.941; in assay [10], 0.821; in [11] it was 0.994; in [13], 0.804; in [14], 1.13. Moreover, the composite z-score in assay [15] worked out at 0.315; in assay [16], 0.0286; in assay [17] it was 0.359; in [18] it was 0.0308; in assay [19], 0.494; in assay [20], 1.83. The z-score was 0.821 (inactive) in assay [4] and -2.48 in assay [12].
As for `CC(C)c1ccc(NN2C(C(O)c3ccc(B(O)O)cc3)C=CC3C(=O)N(c4ccccc4)C(=O)C32)cc1` (stereo not given), the composite z-score in assay [1] is 1.24; in assay [2] it was 0.942; in [3], 1.05; in [5] it was 1.11; in assay [6], 1.25; in [7], -0.109. Moreover, the composite z-score in assay [8] is 1.38; in [9], -0.381; in [10], 0.849; in assay [11] it was 1.25; in [13] it was -0.355; in assay [14] it was 2.02. For the same molecule, the composite z-score is 1.08 in assay [15]; 0.0324 in [16]; -0.0362 in assay [17]; 2.19 in [18]; 2.08 in assay [19]; 1.27 in assay [20]. Also, the z-score in assay [4] was 0.844 (inactive); in [12] it was 4.39.
